The panel holds about 83,000 compounds, 20% with a hit somewhere; the sample as a whole holds those more often.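 Growth was measured after 48 h exposure to one concentration of compound in 96-well plates. Values under 10 count as active.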 Unmarked numbers belong to inactive results. Activity calls are given as the source filed them.
Test system: MDA-MB-468 breast
Assay: NCI-60 one-dose screen, 48 h (100 = growth as untreated, 0 = no growth, -100 = all killed)
Settings: 10 µM unless noted

SMILES | growth
Cc1[nH]ccc2cc3nc4ccccc4c3cc12 | 10.7%
CCN(CC)C(=O)C1(C)CCCC2(C)c3cc(OC(C)=O)ccc3CCC12 (stereo not drawn) | 56.9%
CCOc1ccc(-c2cc(C3(S(=O)(=O)c4ccc(C)cc4)CC=CC3)on2)cc1 | 72%
COc1ccc2cc(-c3ccnc4c(N=Nc5ccc(Cl)cc5)c(N)nn34)ccc2c1 | 98.8%
Nc1ncn([C@@H]2O[C@H](CO)[C@@H](O)C2(F)F)c(=O)n1 | 71.4%
CN1C(=O)[C@H]2c3c1cccc3[C@@]13NC(=O)O[C@H]1[C@H](CCC3(C)C)C2(C)C | 78.6%
CN(C)CCNc1nc2ccccc2c2c(=O)c3cc(F)ccc3sc12 | -28.1% (active)
COc1ccccc1/C=C1\COc2ccc(-c3ccccc3)cc2C1=O | 3.14% (active)
CN1C(=O)C2(SCC(C(=O)NCc3ccccc3)N2C(=O)C2CCCCC2)c2ccccc21 (stereo not drawn) | 98.2%
Fc1cccc(-c2[nH]nc3nc(Nc4cccnc4)sc23)c1 | 11.9%
Clc1ccc(C2CC(c3cccc(Nc4ccncc4)c3)=NN2c2ccccc2)cc1 (stereo not drawn) | 61.6%
CCOC(=O)n1cc(-c2nonc2-c2cn(C)c3ncccc23)c2ccccc21 | -8.56% (active)
CCOC(=O)c1cc(C(=O)c2ccc(OC)cc2)n2ccc(/C=C/c3cc[n+](CC(=O)c4ccc(OC)cc4)cc3)cc12 | -38.2% (active)
COc1ccc(-c2nc3sc(-c4cc(OC)c(OC)c(OC)c4)nn3c2/C=C2/C(=O)Nc3ccc(F)cc32)cc1 | -65.3% (active)
O=C1N[C@@H]2NC(=[N+]3CCOCC3)N[C@@H]2N1 | 99.6%
O=C(O)c1ccc[n+](CC(=O)N2CCN(c3cc4c(cc3F)c(=O)c(C(=O)O)cn4C3CC3)CC2)c1 | 81.4%
CC(=O)Nc1ccc(CC[C@H]2CCC/C=C/[C@@H]3C[C@H](O)C[C@H]3[C@H](O)/C=C/C(=O)O2)cc1 | -23.5% (active)
CCCCCN(CCCCC)C(=O)C(CCC(=O)O)NC(=O)c1ccc(Cl)c(Cl)c1 (stereo not drawn) | 106%
N=C(N)c1ccc(-c2ccc(-c3cncc4ccccc34)s2)s1 | -72% (active)
COc1cc2c(cc1OC(C)=O)C(=O)CCCC2 | 76.8%
CC(=O)c1c(C)nc(SCC(=O)Nc2cccc(O)c2)n1-c1ccc(Cl)cc1 | 79.7%
C=CCn1c(SCC(=O)Nc2ccc(C(=O)/C=C/c3ccc(Cl)cc3)cc2)nnc1-c1ccc(Cl)cc1 | 89%
Cc1c(C(N)=O)sc2ncn(CC(=O)Nc3ccc(Cl)cc3)c(=O)c12 | 92.1%
O=C1C(=O)c2c(nc3ccc(Br)cn23)-c2ccccc21 | -58% (active)
Cc1ccccc1-n1nnc(C(=O)Nc2nc(-c3ccccc3)c(-c3ccccc3)s2)c1C | 61.9% [50 µM]
COc1cccc(C2C(C#N)=C(N)Oc3cc(N)ccc32)c1 (stereo not drawn) | -22.2% (active)
CCC1(CC)NC(=O)c2c(c3ccc(Cl)c(Cl)c3n2C)C1C#N (stereo not drawn) | 106%
O=C(N/N=C/c1cccnc1)c1ccccc1Nc1cccc(C(F)(F)F)c1 | 74.5%

Reference: PubChem BioAssay (NCI)
